# DT40 TDP1 no CPT – qHTS for Inhibitors of human tyrosyl-DNA phosphodiesterase 1 (TDP1): qHTS in cells in absence of CPT; 420,000 compounds, 15% hits; AID 686978, 2013; Potency, µM (titrated, usually from 46.2 µM), inactives show top-dose activity change, negative = growth inhibition, usual class: inhibitors; DT40 Tdp1-/- hTDP1 cells, no CPT, ATP luminescence, 48 h; note: potency is the fitted concentration of half-maximal effect; nearly all actives have a fitted effect of over 55% in size
#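 DT40 Tdp1-/-;hTDP1 cells, no CPT (DMSO vehicle only), 400 cells/well; compounds pin-transferred; ≥48 hr, 37 °C; CellTiter-Glo 30 min RT dark, luminescence read.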
# IL1B secr inh – inhibitors of inflammasome signaling (IL-1 beta secretion) | activity change, % at 57.5 µM | 360,000 compounds, 4.7% hits | THP-1 LPS/ATP IL-1B secretion, AlphaLISA, 16 h; hits give low values; in the data active = activity change below about -50%; inconclusive = mostly about -30% to -49%
#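 Secreted IL-1B measured by AlphaLISA bead assay after 16 h compound exposure of THP-1 cells; compounds (final up to 57.5 uM) added 1 h before LPS (250 ng/mL) and ATP (1.25 mM) stimulation; lower signal means less secretion.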
# HT1080NT lethal – kills 2HG-producing HT-1080-NT fibrosarcoma cells | HT-1080-NT fibrosarcoma viability, CellTiter-Glo ATP luminescence, 48 h | Potency, µM (top dose mostly 46.1 µM), for the others: at the top dose activity, negative = less viability, usual class: cytotoxic | 360,000 compounds, 1.6% hits | AID 686970;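 note: NT is the 2HG producing partner of a matched IDH1 knockdown line; potency is the fitted concentration of half-maximal effect; 0% = DMSO-treated cells and -100% = media-only wells without cells; nearly all actives have a fitted effect of over 55% in size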
#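 Luminescent CellTiter-Glo readout after 48 hours of compound exposure at 37 degrees C defined viability of HT-1080-NT cells. Activity was normalized to DMSO wells and cell-free media wells; concentration-response curves were fitted and assigned curve classes.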
# HT1080 IDH1KD tx – toxicity to HT-1080 IDH1 knockdown cells (counter line). HT-1080 IDH1 knockdown viability, ATP luminescence, 48 h. Potency, µM (titrated, usually from 46.1 µM), inactives show at the top dose activity, negative = toxicity, most hits filed as cytotoxic. 360,000 compounds, 2% hits;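 note: potency is the fitted concentration of half-maximal effect; 0% = DMSO wells and -100% = cell-free medium wells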
#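 % activity derives from luminescence (CellTiter-Glo), normalised to DMSO and no-cell wells. HT-1080-IDH1KD cells, 750/well, had 48 h compound exposure at 37 °C.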
# TDP1 cell CPT – DT40-hTDP1 cell growth loss with CPT. chicken DT40 Tdp1-/-;hTDP1 cells + 20 nM CPT, ATP luminescence, 48 h. Potency, µM (doses to about 46.2 µM), inactives show at the highest dose activity change, negative = growth inhibition, most hits filed as inhibitors. 420,000 compounds, 12% hits. AID 686979; note: potency is the fitted concentration of half-maximal effect; nearly all actives have a fitted effect of over 55% in size
#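 Chicken DT40 Tdp1-/- cells stably complemented with human TDP1 were seeded at 400 cells/well in medium containing 20 nM camptothecin, exposed to pin-transferred compounds, and grown at 37 °C for at least 48 hr. Viability was read as ATP luminescence.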
# * = called active by the depositor; ? = inconclusive; · = no result shown; ! = not active in a repeat; [ ] = remark or other dose. Compounds with a hit are over-represented: about 19% of the library has one in this group of screens. Unless noted, calls come from the whole dose curve; as a rule, active = well fitted curve in the direction sought with a large enough effect; inconclusive = small, poorly fitted or top-dose-only effect, or another doubt; inactive = no such curve, though single readings can be large; an effect the other way counts as inactive or inconclusive. Unless noted, % is set by controls: 0 for no effect and ±100 for the full control effect.
SMILES,DT40 TDP1 no CPT,IL1B secr inh,HT1080NT lethal,HT1080 IDH1KD tx,TDP1 cell CPT
O=C(COC(=O)c1ccc(Cl)c(S(=O)(=O)N2CCCCC2)c1)NCCc1ccccc1,-8.0%,2.8,-0.1%,1.3%,5.7%
O=C(c1ccncc1)N1CCC2(CC1)CN(c1ccncc1)C2,-12.4%,·,·,·,1.7%
CC(C)Cn1c(N)c(C(=O)COC(=O)c2ccc3c(c2)OCCO3)c(=O)n(C)c1=O,20.6µM*,-4.4,-0.6%,-1.3%,18.4µM*
CCCC(=O)Oc1ccc(-c2nccc(C(OC)OC)n2)cc1,-19.8%,7.7,9.8%,18.6%,5.1%
COc1ccccc1C(=O)Nc1ccc(OCC(=O)N2C(C)CCCC2C)cc1 (centres undefined),?,-8.2,14.2%,9.8%,-13.5%
CCC(C)(C)NC(=O)CCCSc1nc2ccccc2[nH]1,2.3%,0.0,0.3%,0.2%,-28.0%
COC(=O)N1CCCC(c2cc(C(=O)Nc3ccccc3Cl)no2)C1 (centres undefined),1.3%,-13.8,-0.9%,15.6%,9.2%
CCCCn1c(NCc2ccccc2O)nc2ccccc21,?,?,-5.6%,-1.0%,?
CC1=NN(C(=O)c2ccc(C)o2)C(O)(c2ccccc2)C1 (centres undefined),4.61µM*,9.6,4.1%,2.2%,4.61µM*
O=C(CC(=O)NN=C1CCCCCC1)NCc1cccnc1,3.8%,19.0,9.3%,7.3%,-9.5%
CCOC(=O)/C=C/C(=O)OCC(=O)Nc1cccc(Cl)c1Cl,?,-11.7,-3.9%,-11.1%,-18.4%
CCN(CC)S(=O)(=O)c1ccc(NN)nc1,?,85.6,-17.9%,?,20.6µM*
COc1cc2c(cc1OC)CN(c1ccc([N+](=O)[O-])cc1C#N)CC2,13µM*,?,-15.9%,-2.4%,20.6µM*
CCOC(=O)c1cnc2c(OC)cccc2c1N1CCN(c2ccccn2)CC1,16.4µM*,-53.2*,-14.4%,-14.2%,?
O=C1C2C3C=CC(C3)C2C(=O)N1CCN1CCN(Cc2ccc([N+](=O)[O-])cc2)CC1 (centres undefined),16.4µM*,13.3,1.2%,-7.1%,?
CCCC(=O)N1CCN(c2ccc(NC(=O)c3ccc(N4CCCC4)c([N+](=O)[O-])c3)cc2Cl)CC1,7.31µM*,50.7,28.1%,14.3%,18.4µM*
COc1ccc(Br)c(OC)c1C(=O)NC(=O)Nc1nc(C)cc(C)n1,-19.1%,5.3,?,10.8%,-10.0%
Cc1ccccc1C1(CC(=O)N2CC3CC4CC(C3)CC2C4)CC(=O)N(Cc2cccnc2)C1=O (centres undefined),?,·,·,·,-7.9%[9.04 µM]
O=C(C[C@H]1C[C@H](C(=O)N2CCCCC2)[C@@]2(CCc3ccccc3)c3[nH]c4ccc(Cl)cc4c3CCN2C1=O)NCc1cccc(C(F)(F)F)c1,11.6µM*,?,7.7%,0.1%,13µM*
CC(C)CN(C(=O)CN(C)C(=O)Cc1ccccc1Cl)c1c(N)n(CC(C)C)c(=O)[nH]c1=O,-21.1%,11.3,3.3%,-0.3%,?
C[C@@H](CN=[N+]=[N-])CN1CC[C@H](C(C)(C)C)CCC1=O,12.6µM*!,3.9,16.6%,10.3%,11.2µM*!
CC(CCc1ccccc1)NC(=O)COC(=O)c1cccc(N(C)C)c1 (centres undefined),?,12.2,2.8%,0.0%,?
COC(OC)C1(CCc2ccccc2)NC(=O)NC1=O (centres undefined),-1.2%,-13.0,24.5%,15.9%,-13.9%
CCC(C)c1ccc(OCC(=O)Nc2ccc(CN3CCOCC3)cc2)cc1 (centres undefined),-12.4%,-1.9,-0.3%,-2.0%,-9.9%
Cc1c(C(=O)Nc2ccc3c(c2)OCCO3)sc2nc(-c3ccccc3)cn12,5.8µM*,-91.6*,?,?,8.2µM*
SMILES,DT40 TDP1 no CPT,IL1B secr inh,HT1080NT lethal,HT1080 IDH1KD tx,TDP1 cell CPT
O=[N+]([O-])c1ccccc1/C=C1\C=Cc2ccccc21,-24.4%,·,·,·,7.6%
CCOC(=O)Cn1nc(C)n(-c2ccc(F)cc2)c1=O,-17.4%,5.5,-0.5%,5.5%,0.5%
COc1ccc(Cc2nc3ccc(C(=O)NC4CCOC4)cc3o2)cc1OC (centres undefined),?,2.4,-1.1%,-9.3%,11.6µM*
CCOC(=O)[C@H]1[C@H]2COc3ccc(OC)cc3[C@@H]2N2C(=O)[C@H](C)NC(=O)[C@@]12C,9.7%,0.0,3.3%,14.6%,-11.8%
COc1cc2c(cc1OC)CN(C(=O)c1ccc(N3CCCC3)c([N+](=O)[O-])c1)CC2,23.1µM*,-55.8*,-1.3%,1.0%,20.6µM*
Cc1cc(C)c(OCC(=O)N(Cc2ccccc2)C2CCS(=O)(=O)C2)c(C)c1 (centres undefined),-6.9%,-13.6,-26.8%,2.4%,-4.0%
CC(=O)CSc1nnc(CN2C(=O)CSc3ccc(C(F)(F)F)cc32)n1C,2.3%,1.6,-2.1%,-4.2%,-0.7%
COc1ccccc1CNC(=O)c1c(-c2ccccc2Cl)noc1C,?,13.6,-2.9%,5.3%,?
COCC(=O)N1CCC2(CC1)CN(C(=O)Nc1ccccc1)C2,-4.3%,·,·,·,15.2%
O=[N+]([O-])c1cccc(N/N=C/c2cccc3ccccc23)c1,?,-13.0,4.3%,6.1%,?
CCOC(=O)c1cnc2ccc(OCC)cc2c1N1CCN(c2cccc(Cl)c2)CC1,8.2µM*,·,·,·,16.4µM*
CCCCNC(=O)c1nc(C2CCN(S(=O)(=O)c3ccc(F)c(F)c3)CC2)oc1-c1ccccc1,6.51µM*,6.1,26.7%,7.0%,10.3µM*
Cc1ccc(C)c(S(=O)(=O)N(C)c2ccc(OC(=O)C3CCN(C(=O)Nc4ccccc4)CC3)cc2)c1,6.2%,12.0,8.1%[9.24 µM],0.2%,-2.5%
COc1cn(-c2ccccc2)nc1C(=O)Nc1ccccc1,-28.6%,-54.9*,-1.4%,-21.7%,4.2%
Cc1ccc(/C=N\NC(=O)CNC(=O)C23CC4CC(CC(C4)C2)C3)o1,-9.3%,-16.9,1.9%,8.0%,-0.7%
CCN(CC)CCNS(=O)(=O)c1ccc2c3c(cccc13)C(=O)N2,14.6µM*,-1.5,?,-27.9%,?
CCOc1ccccc1C1CC(=O)NC(C)=C1C(=O)OC1CCCCCC1 (centres undefined),16.4µM*,·,·,·,20.6µM*
C=C1C(=O)[C@]23C[C@H]1CCC2[C@]1(C)C(=O)CC[C@@](C)(C(=O)O)C1C[C@@H]3O (some centres undefined),3.66µM*,-109.1*,6.51µM*,8.2µM*,2.91µM*
CN(C)C(=O)c1ccc(-c2cncnc2NCCN2CCOCC2)cc1,-20.9%,·,·,·,-1.9%
O=C(CCC1CCCC1)NCCS(=O)(=O)N1CCN(c2ccccc2)CC1,-8.3%,-11.0,-2.5%,-1.4%,-18.2%
Cc1cc(C)c2nc(N3CCN(C(=O)c4cccs4)CC3)sc2c1,?,-70.3*,-15.1%,-12.3%,7.6%
O=c1[nH]c(=O)c2[nH]c(=O)[nH]c2[nH]1,2.2%,·,·,·,-11.7%
COc1ccc(S(=O)(=O)N2CCCCC2)cc1NC(=O)CCCNC(=O)c1ccc(Cl)cc1,-13.6%,-9.7,-0.7%,-14.0%,?

# From PubChem
